Screening data as filed in PubChem BioAssay.
Shown are actives, neighbours in structure and some others; about 0.3% of the full set was active somewhere.
N370S GC = qHTS Assay for Inhibitors and Activators of N370S glucocerebrosidase as a Potential Chaperone Treatment of Gaucher Disease; Potency, µM (titrated, usually from 59.4 µM), for the others: at the highest dose activity change, negative = inhibition, usual class: inhibitors; N370S GC spleen homogenate, 4MU-glucoside fluorescence; actives 0.092% (n = 330,000); Lysosomal acid glucosylceramidase (Homo sapiens), P04062;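 further: 0% = full enzyme activity and -100% = no enzyme basal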
AT treatment = qHTS Assay for Identifying a Potential Treatment of Ataxia-Telangiectasia. F2112 A-T fibroblasts, KAP-1 phosphorylation AlphaLISA; neocarzinostatin DNA damage 30 min before lysis. Potency, µM (highest dose often 57.5 µM), for the others: top-dose activation, actives largely listed as activators. actives 0.19% (n = 320,000); further: % of control where 0% means no effect; nearly all actives have a fitted effect of over 45% in size
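ATM-like activity read as KAP-1 phosphorylation via AlphaLISA donor/acceptor antibody pairs after lysis and 6 hr at 25C. Cells were ATM-null patient fibroblasts (F2112, hTERT), dosed 60 min, then exposed to the DSB inducer NCS for 30 min.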
S-ASM inh = Inhibitors of Secretory Acid Sphingomyelinase (S-ASM): qHTS; Sphingomyelin phosphodiesterase (Homo sapiens), P17405; Potency, µM (titrated, usually from 57.5 µM), inactives show top-dose activity change, negative = inhibition, usual class: inhibitors; AID 504937, 2011; actives 0.006% (n = 340,000); placental ASM, HMU-PC fluorogenic substrate, 60 min
Target sequence (P17405 47-631 limits assumed): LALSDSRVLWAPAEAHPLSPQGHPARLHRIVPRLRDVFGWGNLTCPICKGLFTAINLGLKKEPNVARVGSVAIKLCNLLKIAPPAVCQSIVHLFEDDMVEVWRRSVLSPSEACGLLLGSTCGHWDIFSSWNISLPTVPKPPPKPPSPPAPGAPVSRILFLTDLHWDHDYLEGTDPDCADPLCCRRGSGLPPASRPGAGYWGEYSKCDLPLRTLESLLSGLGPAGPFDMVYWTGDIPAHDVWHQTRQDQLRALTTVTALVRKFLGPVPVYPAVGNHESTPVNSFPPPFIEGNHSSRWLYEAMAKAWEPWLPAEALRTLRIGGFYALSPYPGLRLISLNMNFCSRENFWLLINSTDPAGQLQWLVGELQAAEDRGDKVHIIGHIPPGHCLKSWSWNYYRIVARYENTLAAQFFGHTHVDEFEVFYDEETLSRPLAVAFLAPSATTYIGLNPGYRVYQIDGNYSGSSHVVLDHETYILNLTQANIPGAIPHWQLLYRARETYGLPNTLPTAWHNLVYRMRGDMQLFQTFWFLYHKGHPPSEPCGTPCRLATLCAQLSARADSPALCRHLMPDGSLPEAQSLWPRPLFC
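Fluorescence read-out (Ex 386 nm, Em 447 nm) after stopping the reaction at pH 10. Enzyme: ASM from human placenta; substrate HMU-PC0, 9 uM final; 60 min, 37 °C. Compound preincubation 10 min, ambient temperature.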
p53 reactivation = qHTS assay for re-activators of p53 using a Luc reporter. actives 0.063% (n = 320,000). H1299 p53-A138V BP100-luciferase reporter, luminescence, 24 h. Potency, µM (top dose mostly 92.2 µM), for the others: at the highest dose activity change, positive = activation, most hits filed as activators; further: % of control where 0% means no effect; nearly all actives have a fitted effect of over 45% in size
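H1299 (p53-null), stable ts p53-A138V + BP100-Luc; 1000 cells/well, Opti-MEM/10% FBS; cpd 4 pt, 1:5; 24 h, 37 deg C, 5% CO2; detection reagent 10 min RT; luminescence.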
Starred values were filed as active, the others as inactive; i = inactive; ? = inconclusive; · = no result given; ! = not active in a repeat; [ ] = dose if it differs, or a comment. The call rests on the fitted dose curve; in most records, active means well fitted curve in the direction sought with a large enough effect; inconclusive means small, poorly fitted or top-dose-only effect, or another doubt; inactive means no such curve, though single readings can be large; an effect the other way counts as inactive or inconclusive. Potency means the concentration at half of the fitted maximal effect.

SMILES | N370S GC | AT treatment | S-ASM inh | p53 reactivation
CCCOc1ccccc1/C=C(\C#N)C(=O)Nc1cccc(C)n1 | -20% | -1% | 2% | -3%
COc1ccc(-c2sc3ccccc3c2C#CC2(O)CCCCC2)cc1 | 28% | 32µM* | -16% | 7%
NC(=O)c1ccc2nc(NC(=O)c3ccc(N)cc3)sc2c1 | -7% | 35µM* | -1% | 1%
CCN(CC)c1ccc(/C=C/c2cc(-c3ccccc3)c3ccccc3n2)cc1 | 3% | 11µM* | i | 0%
COc1ccc(C2/C=C\CN(C(=O)C3CCCCC3)C(C)C(=O)N2Cc2ccc(F)cc2)cc1 (centres undefined) | -1% | · | · | ·
CC1CCN(S(=O)(=O)c2ccc(N=NC3=C(O)CC(C)(C)CC3=O)cc2)CC1 | 9% | 2% | 0% | -1%
COC(=O)c1ccc2c(=O)n(CCN3CCOCC3)c(SCC(=O)c3ccccc3)nc2c1 | -1% | 18µM* | 11% | 3%
CN(C(=O)c1cc(C(=O)N(C)c2ccccc2)cc([N+](=O)[O-])c1)c1ccccc1 | -10% | 40µM* | -2% | 13%
COC(=O)C1=C[C@@H](C(=O)OC)C2C3=C(C(=O)[C@@]2(C)NC(=O)c2ccccc2)[C@H](c2ccccc2)[C@@H]2C(=O)N(c4ccccc4)C(=O)[C@@H]2[C@@H]3C1 (some centres undefined) | -5% | · | · | ·
COC(=O)[C@H](CCSC)NC(=O)c1ccc(NC[C@@H](N)CS)cc1-c1ccccc1 | -6% | · | · | ·
O=C(C1=C[C@H](c2ccc(C(F)(F)F)cc2)C[C@H](OCc2ccc(CO)cc2)O1)N1CCN(Cc2ccc3c(c2)OCO3)CC1 | -29% | -15% | -11% | 0%
CCCn1c(-c2ccc(F)cc2)nc2c(NC3CCN(Cc4ccccc4)CC3)nc(C)nc21 | -18% | · | · | ·
CC(C)C(C)NC(=O)CSc1nc2scc(-c3ccco3)c2c(=O)n1-c1ccccc1 (centres undefined) | 1.1µM* | 2% | -2% | 0%
COC(=O)c1c(-c2ccc(N(C)C)cc2)sc2ccc(OC)cc12 | · | 25µM* | i | 3%
C/C=C(/C)C(=O)OC1C(OC(C)=O)[C@@]2(CO)C(O)C[C@@]3(C)C(=CCC4[C@@]5(C)CCC(OC6OC(C(=O)O)[C@@H](O[C@@H]7OC(CO)C(O)C(O)C7O)C(O)[C@H]6O[C@@H]6OC(CO)C(O)C(O)C6O)[C@](C)(CO)C5CC[C@@]43C)C2CC1(C)C (some centres undefined) | 16µM* | · | · | ·
C=C(C)Cn1c(SCC(=O)N/N=C/c2ccccc2OCC(=O)O)nnc1-c1ccc(Br)cc1 | 0% | 40µM* | 2% | -2%
CCCCc1nc2c(c3c1C[C@H](C)OC3)CN(S(=O)(=O)CCCC)CC2 | -6%[12.8 µM] | · | · | ·
Cc1ccc2nc3c(cc(C(=O)NC4CCS(=O)(=O)C4)n3Cc3ccccc3)c(=O)n2c1 (centres undefined) | ? | 32µM* | i | -4%
C(=C\c1nccc2c1[nH]c1ccccc12)/c1ccccc1 | ? | 22µM* | i | 12%
Cc1cc(C)cc(NC(=O)CN2CCN(c3ccccn3)CC2)c1 | -11% | 1% | 3% | -4%
COC(=O)/C=C/c1cc(O)ccc1O | -3% | · | · | ·
N#Cc1cc(-c2ccccc2)nc(N2CCNCC2)n1 | -10% | 32µM* | 4% | -9%
Oc1ccc(-c2nc3ccccn3c2NCc2ccc3c(c2)OCO3)cc1 | ? | -6% | 205% | 15%
O=C(COC(=O)c1cccc(Cl)c1Cl)NC1CCCC1 | -4% | 18µM* | 0% | 8%
O=C(/C=C/c1ccc(Br)cc1)c1ccco1 | 0% | 9% | -1% | ?
SMILES | N370S GC | AT treatment | S-ASM inh | p53 reactivation
CSCC[C@H](NC(=O)[C@H](CC(C)C)NC(=O)CNC(=O)[C@H](Cc1ccccc1)NC(=O)[C@H](Cc1ccccc1)NC(=O)[C@H](CCC(N)=O)NC(=O)[C@H](CCC(N)=O)NC(=O)[C@@H]1CCCN1C(=O)[C@H](CCCCN)NC(=O)[C@@H]1CCCN1C(=O)[C@@H](N)CCCN=C(N)N)C(N)=O | 0% | · | · | ·
CCCCCCCCNC(=O)/C(C#N)=C/c1ccccc1[N+](=O)[O-] | 18% | 25µM* | -18% | -27%
c1ccc(CNc2nc(-c3cccs3)nc3ccccc23)nc1 | -29% | 6% | 7% | 1%
COc1ccccc1C(=O)N=c1sc2c(C)ccc(OC)c2n1C | 7% | 16µM* | -4% | 17%
Cc1c(/C=N/n2cnnc2)c2ccccc2n1CCOc1ccc(Cl)cc1 | -4% | -3% | 35µM* | 1%
CC1(C)Oc2cc3c(cc2O1)OC(C)(C)O3 | 10%[12.8 µM] | · | · | ·
CCCC(=O)NCCc1c(I)[nH]c2ccc(OC)cc12 | -4% | · | · | ·
O=C(Nc1ncc(Cc2cccc(Cl)c2Cl)s1)C1CCCO1 (centres undefined) | 8% | -2% | -1% | 12%
CC(C)C[C@H](NC(=O)[C@H](Cc1ccccc1)NC(=O)[C@@H]1CCCN1C(=O)[C@H](CC(=O)O)NC(=O)[C@@H]1CCC(=O)N1)C(=O)N[C@@H](CCCN=C(N)N)C(=O)N[C@@H](Cc1ccccc1)C(N)=O | -2% | · | · | ·
CCOC(=O)N=Nc1c(O)n(Cc2ccccc2)c2ccccc12 | -13% | -2% | -15% | 0%
CCn1nc(NC(=O)c2ccccc2)c2cc3cccc(C)c3nc21 | 13% | 22µM* | i | -3%
O=C(Cc1cccs1)N/N=C/C=C\c1ccco1 | 0% | -3% | -4% | 14µM*
C=CCn1c(=N)n(CC(=O)c2ccc(Cl)cc2)c2ccccc21 | -1% | 16µM* | -3% | 7%
Cc1cc(C)n2c(SCc3ccc(Br)cc3)nnc2n1 | 6% | 3.5µM* | -1% | 2%
Oc1ccc(CNCc2ccc3c(c2)OCO3)c2cccnc12 | · | -8% | · | ·
Cc1ccc(CNc2nc(-c3cccs3)nc3ccccc23)cc1 | 14µM* | 12% | -22% | 18%
CC(C)CC1OC(=O)C2=CCCCC21 (centres undefined) | -7% | · | · | ·
Cc1cc2c(cc1S(=O)(=O)Nc1ccc(C(C)C)cc1)OCCN2C | 6% | -1% | · | ·
CCCCN(c1nc2ccccc2nc1Cl)S(=O)(=O)c1ccc(C)cc1 | 9% | 10µM* | -1% | 1%
COC(=O)N=Nc1c(O)n(Cc2ccccc2)c2ccccc12 | 5% | 25µM* | -11% | -2%
CCCCNC(=O)NS(=O)(=O)c1ccc(CO)cc1 | -9% | · | · | ·
O=C(C1=C[C@@H](c2ccc(C(F)(F)F)cc2)C[C@@H](OCc2ccc(CO)cc2)O1)N1CCN(Cc2ccc3c(c2)OCO3)CC1 | 10µM* | -16% | -6% | 1%
